Screening results from PubChem BioAssay.
hgDAF-12 ag – hgDAF-12 agonism, primary luciferase screen. AID 687014. activation, % at 6.8 µM. 1.8% of 370,000 active. HEK293 GAL4-hgDAF12 UAS-luciferase reporter, agonist luminescence; normalized to butyrate control;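 active = activation above a cutoff set at the mean of all screened compounds plus 3 SD, cut at about 10% in these data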;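 also: 0% = DMSO wells and 100% = sodium butyrate wells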
DAX1 inh-1 – inhibitors of DAX1 repression of SF-1 activated StAR promoter. 1.1% of 370,000 active. HEK293T StAR-luciferase reporter, SF-1/DAX-1 repression relief. AID 652010. inhibition, % at 6.8 µM;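 active = inhibition above the mean over all tested compounds plus 3 SD, cut at about 3.6% in these data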;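 also: 0% = DAX-1 cells with DMSO and 100% = cells lacking DAX-1 with DMSO; higher inhibition means more luminescence from relief of DAX-1 repression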
Rev-erbA mod – Rev-erb alpha (human) modulation. 0.79% of 370,000 active. activity, % at 10 µM. Rev-erbα–FITC-DNA binding, fluorescence polarization, 90 min. AID 1259318;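 active = activity above about 14%, limit read from the data; passing the limit was not always enough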;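 also: 0% = DMSO wells with 35 nM protein and 100% = DMSO wells with 750 nM protein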
hcDAF-12 act – activators of H. contortus DAF-12 nuclear receptor; HEK293 hcDAF-12 lit1-tk-luc reporter, luminescence; 0% DMSO, 100% Δ7-dafachronic acid; activation, % at 6.8 µM; 1.4% of 370,000 active; AID 652067;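 active = activation above the mean of all tested compounds plus 3 SD, cut at about 5.5% in these data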;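 also: 100% = response to 3 µM Δ7-dafachronic acid high control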
ssDAF-12 act – activates DAF-12 receptor from parasite S. stercoralis | 1% of 370,000 active | AID 652126 | HEK293 ssDAF-12/GRIP1 lit1-tk-luc reporter, luminescence; % of 3 µM dafachronic acid response | activation, % at 6.8 µM;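 active = activation above the mean over all tested compounds plus 3 SD, cut at about 0.9% in these data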;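 also: 0% = DMSO-only wells and 100% = 3 µM delta7-dafachronic acid wells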
DAX1 inh-2 – inhibitors of human orphan nuclear receptor DAX1 (NR0B1); P51843; AID 504766; inhibition, % at 6.75 µM; HEK293 Gal4-DAX1 luciferase reporter, luminescence; 0.99% of 340,000 active;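 active = inhibition above the mean over all tested compounds plus 3 SD, cut at about 4.2% in these data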;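 also: 0% = DAX1-transfected cells with DMSO and 100% = empty-vector control cells with DMSO; inhibition shows as a rise in luminescence from relieved DAX1 repression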
hgDAF12 conf – confirmation of H. glycines DAF-12 agonists. shares compounds with hgDAF-12 ag. HEK293 GAL4-hgDAF12 luciferase reporter, agonist mode; percent of butyrate response. 80% of 3,300 active. activation, % at 6.8 µM;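 active = mean activation over triplicate wells above the hit cutoff derived from the earlier primary screen, cut at about 11% in these data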;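 also: 0% = DMSO low control and 100% = 2 mM sodium butyrate high control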
LXR ag 2 – counter-screen for DAF-12 agonists: agonists of human LXR-beta. shares compounds with hgDAF-12 ag. HEK293 Gal4-LXR luciferase reporter, 24 h. activation, % at 6.8 µM. 3,300 tested, under 10 active. AID 743051;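 active = mean activation of the triplicate above a set limit carried over from the primary screen, none filed active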
Target sequence (P55055 whole entry, looked up, the tested form may be a part): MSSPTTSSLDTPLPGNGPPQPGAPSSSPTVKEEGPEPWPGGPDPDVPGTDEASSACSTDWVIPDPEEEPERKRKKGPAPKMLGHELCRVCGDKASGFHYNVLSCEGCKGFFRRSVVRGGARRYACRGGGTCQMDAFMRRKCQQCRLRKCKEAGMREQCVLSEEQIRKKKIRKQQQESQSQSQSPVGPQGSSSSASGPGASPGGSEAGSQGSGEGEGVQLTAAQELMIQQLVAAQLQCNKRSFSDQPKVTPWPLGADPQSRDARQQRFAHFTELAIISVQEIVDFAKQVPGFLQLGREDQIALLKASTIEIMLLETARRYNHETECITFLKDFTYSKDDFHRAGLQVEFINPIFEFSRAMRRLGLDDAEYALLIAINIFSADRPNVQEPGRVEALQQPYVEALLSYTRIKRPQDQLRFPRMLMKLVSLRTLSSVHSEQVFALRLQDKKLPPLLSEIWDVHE
The depositor's hits bear a star; . = not tested or not shown. This is a sample that favours compounds with a hit; in the whole collection about 4.8% have one here.

SMILES	hgDAF-12 ag	DAX1 inh-1	Rev-erbA mod	hcDAF-12 act	ssDAF-12 act	DAX1 inh-2	hgDAF12 conf	LXR ag 2
Cc1ccc(C(=O)Nc2nnc(C)s2)cc1	16*	4.3*	-5	6	0	.	12*	1
Cc1ccc(C(=O)Nc2nc(C)c(C(=O)Nc3ccc4c(c3)CCC4)s2)cc1	17*	0	12	3	1.3*	0	17*	0
CN1CCCCC(NC(=O)COCc2ccccc2)C1=O (stereo not drawn)	1	0	8	-1	-1	.	.	.
COc1cccc(C(=O)NC(=S)Nc2ccc(N(C)C)cc2)c1	18*	1	2	0	-1	0	12*	0
COc1ccc(C(=O)O/N=C2\C(=O)N(C)c3ccccc32)cc1	1	0	-3	1	0	1	.	.
Oc1ccccc1N1CCN(c2ccc3ccccc3n2)CC1	16*	2	3	5	1	2	15*	1
Cc1ccc2c(c1)NC(=O)CC(c1ccccc1)=N2	1	1	-5	-1	-1	1	.	.
O=S1(=O)CC2c3ccccc3CCN2CN1Cc1ccc(F)cc1 (stereo not drawn)	-2	-1	-4	-1	-2	.	.	.
Cc1cc(C(=O)CSc2ncccn2)c(C)n1Cc1ccco1	17*	4	-3	6	0.9*	1	18*	1
CC(c1ccc(NC(=O)OC(C)(C)C)cc1)c1cn(C)c2ccccc12 (stereo not drawn)	14*	3	-3	5.7*	0	.	9	0
Fc1cnc(N2CCN(c3ccccc3)CC2)nc1N1CCN(c2ccccc2)CC1	0	0	-2	-2	-1	-1	.	.
C/C(=N/NC(=O)c1ccc(Br)o1)c1ccncc1	18*	2	-3	2	1	5.7*	0	0
Cc1cc(/C=C/c2ccc3cc(N(C)C)ccc3[n+]2C)c(C)n1-c1ccccc1	.	.	-28	.	.	.	.	.
CCN(CC)c1ccc(NC(=O)c2ccc(Br)o2)cc1	16*	4	.	3	0	5.0*	15*	1
Cc1cc(NC(=O)c2nn3cccnc3c2Cl)no1	14*	3	1	2	1	0	15*	1
O=C(COC(=O)c1ccc(O)cc1)Nc1ccc(N2CCCCC2)cc1	6	1	-4	-1	-1	0	.	.
COC(=O)c1ccccc1CC1Cc2cc3c(cc2C1=O)CCC3 (stereo not drawn)	14*	4.3*	6	2	1.9*	3	13*	1
CCOC(=O)N/N=C/c1cn(CCCOc2ccc(C)cc2)c2ccccc12	17*	0	-2	-3	-1	-2	5	0
c1ccc(C2Oc3ccccc3C3CC(c4cccs4)=NN32)cc1 (stereo not drawn)	16*	1	0	6	1	2	10	0
CN1C2=N[C@@H](c3ccccc3)CC(=O)N2/C(=C\c2ccccc2)[C@H]1c1ccccc1	1	.	-9	-1	-1	.	.	.
Cc1nn(-c2cccc([N+](=O)[O-])c2)c(N)c1-c1ccccc1	14*	1	-3	1	-1	1	11*	0
COCC(C)n1c(COc2ccccc2F)nnc1SCC(=O)c1c(N)n(C)c(=O)n(C)c1=O (stereo not drawn)	-2	0	-3	-1	-2	1	.	.
C/C(=N/NC(=O)c1ccccn1)c1ccncc1	14*	2	0	5	1	2	9	0
Cc1nn(-c2ccc(F)cc2)c(Cl)c1/C=N/NC(=O)c1cccs1	15*	2	-6	0	0	2	6	0
O=C(OCC#CCSc1nnc(-c2cccc3ccccc23)o1)c1ccc(F)cc1F	7	.	1	-2	-1	.	.	.
SMILES	hgDAF-12 ag	DAX1 inh-1	Rev-erbA mod	hcDAF-12 act	ssDAF-12 act	DAX1 inh-2	hgDAF12 conf	LXR ag 2
COc1cccc(NC(=O)c2cc(-c3cccnc3)nc3c(Cl)cccc23)c1	2	0	4	1	0	-1	.	.
N#CCC[C@@H]1CC[C@]2(CCCN(S(=O)(=O)c3ccccc3)C2)O1	3	1	8	-2	-1	.	.	.
COc1cc(/C=C/C(=O)NC(=O)c2ccccc2O)ccc1OC(C)=O	15*	2	1	5	0	3	6	0
CCC(C)CNC(=O)CN1C(=O)C2CCCCN2C(=O)c2ccccc21 (stereo not drawn)	-2	0	4	0	-1	.	.	.
COc1ccccc1NS(=O)(=O)c1cc(C(=O)NCC(c2cccs2)N2CCOCC2)ccc1C (stereo not drawn)	0	0	-5	2	-1	0	.	.
COc1cc(SC)ccc1C(=O)Nc1ccc2ncccc2c1	15*	3	6	4	2.4*	1	17*	1
COc1ccccc1/C=C/CN1CCSCC1	16*	0	-1	-1	-1	0	0	0
COC(=O)[C@]12C[C@H](CC(=O)N3CCOCC3)C(=O)N(Cc3cccc4ccccc34)C1=C[C@H](C1CCCC1)O[C@@H]2C	-1	-1	-1	-3	0	.	.	.
Cc1ccc2c(c1)C(=NC1CCCCC1)c1cc3ccccc3nc1-2	20*	4.2*	-2	15*	2.4*	1	18*	1
CC(=O)c1ccc(-c2cnc3c(NC=O)cc(-c4ccc(N5CCN(C)CC5)cc4)cn23)cc1	17*	1	-7	2	0	.	10	0
Nc1nc(-c2ccc3c(c2)CCCC3)cs1	16*	2	4	2	0	1	11*	1
Cc1cccc(/C=C\c2nc3ccccc3c(=O)[nH]2)c1	15*	3.6*	7	5	0	1	21*	1
Cc1cc2nc(-c3ccc(SCC(=O)Nc4ccc(S(=O)(=O)NC5CC5)cc4)nc3)[nH]c2cc1C	16*	4.5*	22	5.6*	1.2*	0	17*	1
CCN(CC)S(=O)(=O)c1ccc2[nH]cc(C(=O)NCCN3CCCCC3C)c(=O)c2c1 (stereo not drawn)	-1	0	-4	1	-1	1	.	.
COc1ccc(NC(=O)Nc2cccc(C)n2)cc1	17*	2	-1	2	-1	2	12*	0
COc1ccc(Cc2nnc(SCC(=O)c3ccc(OC)cc3)o2)cc1	-1	-1	4	-3	-1	-1	.	.
OCc1ccc(N=Nc2ccccc2)cc1	13*	2	3	3	0	3	17*	1
CN1OC[C@@H]2CN[C@H](c3ccc(N4CCCCC4)cc3)C[C@@H]21	-4	-1	-4	-2	-1	.	.	.
Nc1nc(-c2ccccc2)c(N=Nc2cccnc2)s1	1	-4	9	-1	-2	0	.	.
CCOc1ccc2nc(NC(=O)COC)sc2c1	14*	4.5*	0	2	1	0	16*	1
CCOC(=O)Cn1c(-c2cccnc2)nc(-c2ccccc2)c1-c1ccccc1	2	-1	4	-3	-1	-2	.	.
